# HEK cytotox: Cytotoxic Profiling in HEK 293 Cell Line of Diverse Libraries Using Quantitative High-Throughput Screening; 94,000 tested, 6.6% active; HEK 293 viability, ATP luminescence (CellTiter-Glo), 48-72 h; AID 1345083, 2018; Potency, µM (highest dose often 115 µM), without a hit: at the top dose activity change, negative = cytotoxicity, most hits filed as inhibitors; further: on the % scale 0 is the no-effect control and ±100 the full control effect; nearly all actives have a fitted effect of over 60% in size
#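 CellTiter-Glo luminescence (cellular ATP) was read after 48 or 72 hr of compound exposure at 37 degree Celsius. Cells were HEK 293 plated at 250 cells/well.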
# hNpr1 antagonist: Natriuretic polypeptide receptor (hNpr1) antagonism - Primary qHTS | Atrial natriuretic peptide receptor 1 (Homo sapiens), P16066 | HEK293 hNpr1 GloSensor cGMP, ANP-stimulated luminescence | Potency, µM (doses to about 46.3 µM), inactives show at the top dose activity change, negative = inhibition, actives largely listed as inhibitors | 76,000 tested, 1.6% active; calls by dose curve; further: on the % scale 0 is the no-effect control and ±100 the full control effect; nearly all actives have a fitted effect of over 60% in size
#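 HEK293 cells stably expressing human Npr1 and cGMP GloSensor pGS-40F, loaded 2 h with 2% GloSensor reagent, given compound 30 min at room temperature. Luminescence read before and 20 min after 0.1 nM hNppA.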
# NIH3T3 tox: Cytotoxic Profiling in NIH 3T3 Cell Line of Diverse Libraries Using Quantitative High-Throughput Screening; NIH 3T3 viability, CellTiter-Glo ATP luminescence, 48-72 h; Potency, µM (highest dose often 96.7 µM), without a hit: at the highest dose activity change, negative = cytotoxicity, hits mostly inhibitors; 94,000 tested, 4.3% active; further: on the % scale 0 is the no-effect control and ±100 the full control effect; nearly all actives have a fitted effect of over 55% in size
#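 Mouse fibroblast NIH 3T3 cells, 400 per well, received compound via pintool and were incubated for 48 or 72 hr prior to CellTiter-Glo ATP luminescence measurement.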
# FLuc inh: Firefly luciferase inhibition profiling of diverse chemical library using quantitative high-throughput screening. Luciferin 4-monooxygenase (Photinus pyralis), P08659. purified P. pyralis luciferase, luminescence, biochemical. AID 1347043, 2019. 76,000 tested, 2.5% active. Potency, µM (highest dose often 115 µM), usual class: inhibitors; further: on the % scale 0 is the no-effect control and ±100 the full control effect; nearly all actives have a fitted effect of over 65% in size
#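 Cell-free enzyme assay, 10nM P. pyralis luciferase, luciferin and ATP each at 10uM. Inhibition profiled over a 6-point titration, read as luminescence.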
# GPT2 inh: Primary qHTS assay for inhibitors of Glutamate pyruvate transaminase 2 (GPT2) | Alanine aminotransferase 2 (Homo sapiens), Q8TD30 | Recombinant GPT2, coupled pyruvate oxidase/HRP Amplex Red fluorescence | Potency, µM (series often up to 57.7 µM), for the others: at the highest dose activity change, negative = inhibition, hits mostly inhibitors | 100,000 tested, 0.25% active | AID 1671188, 2021; further: on the % scale 0 is the no-effect control and ±100 the full control effect; nearly all actives have a fitted effect of over 60% in size
# Target sequence (Q8TD30 whole entry, looked up): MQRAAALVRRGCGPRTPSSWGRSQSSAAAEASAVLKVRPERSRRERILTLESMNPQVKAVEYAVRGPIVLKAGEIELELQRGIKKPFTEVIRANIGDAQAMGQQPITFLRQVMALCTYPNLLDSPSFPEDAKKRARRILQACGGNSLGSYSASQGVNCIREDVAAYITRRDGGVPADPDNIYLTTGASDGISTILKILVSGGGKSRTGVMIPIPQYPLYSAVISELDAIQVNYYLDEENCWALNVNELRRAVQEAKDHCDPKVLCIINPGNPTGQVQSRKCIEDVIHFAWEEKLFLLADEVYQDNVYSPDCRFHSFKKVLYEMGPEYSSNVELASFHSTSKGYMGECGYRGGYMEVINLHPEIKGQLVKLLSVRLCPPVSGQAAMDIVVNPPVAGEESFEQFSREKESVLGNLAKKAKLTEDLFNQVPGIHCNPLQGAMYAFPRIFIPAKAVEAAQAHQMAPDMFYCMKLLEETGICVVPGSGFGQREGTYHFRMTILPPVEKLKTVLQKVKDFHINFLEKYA
#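 Inhibition is scored from Amplex Red fluorescence generated when pyruvate oxidase and HRP act on pyruvate released by GPT2. Reactions contain 10ng/uL enzyme, 250uM a-KG and 2mM L-alanine and run 30 min at room temperature.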
# Npr1 antag conf: Natriuretic polypeptide receptor (hNpr1) antagonism - Confirmation | 1,400 tested, 76% active | AID 1347044, 2019 | Potency, µM (doses to about 57.6 µM), for the others: top-dose activity change, negative = inhibition, usual class: inhibitors | HEK293 hNpr1 cGMP GloSensor luminescence, ANP-stimulated | shares compounds with hNpr1 antagonist; calls by dose curve; further: nearly all actives have a fitted effect of over 70% in size
# NPR2 antag: Natriuretic polypeptide receptor (hNpr2) antagonism - Subtype selectivity assay; 1,400 tested, 67% active; shares compounds with hNpr1 antagonist; Potency, µM (top dose mostly 57.6 µM), inactives show top-dose activity change, negative = inhibition, usual class: inhibitors; HEK293 hNpr2 GloSensor cGMP luminescence, CNP-stimulated; calls by dose curve; further: nearly all actives have a fitted effect of over 70% in size
# FLuc inh counter: Natriuretic polypeptide receptor (hNpr1) antagonism - Confirmation firefly luciferase (FLuc) inhibition counterscreen | Potency, µM (highest dose often 57.6 µM), without a hit: at the top dose activity change, negative = inhibition, usual class: inhibitors | shares compounds with hNpr1 antagonist | AID 1347047, 2019 | purified FLuc enzyme, luminescence, Km substrate | 1,400 tested, 0.7% active; further: 0% is about no effect
# GloSensor ctrl: Natriuretic polypeptide receptor (hNpr1) antagonism - Counterscreen GloSensor control cell line. shares compounds with hNpr1 antagonist. HEK293 GloSensor cGMP, SNP-stimulated, luminescence. Potency, µM (series often up to 57.6 µM), for inactives: top-dose activity change, negative = inhibition, most hits filed as inhibitors. 1,400 tested, 69% active; calls by dose curve; further: on the % scale 0 is the no-effect control and ±100 the full control effect; nearly all actives have a fitted effect of over 70% in size
# The depositor's hits bear a star; i = inactive; ? = inconclusive; . = not tested or not shown; [ ] = remark or other dose. Shown are actives, neighbours in structure and some others; about 10% of the full set was active somewhere. Unless noted, the call rests on the fitted dose curve; in most records, active means well fitted curve in the direction sought with a large enough effect; inconclusive means small, poorly fitted or top-dose-only effect, or another doubt; inactive means no such curve, though single readings can be large; an effect the other way counts as inactive or inconclusive. Potency means the concentration at half of the fitted maximal effect.
SMILES,HEK cytotox,hNpr1 antagonist,NIH3T3 tox,FLuc inh,GPT2 inh,Npr1 antag conf,NPR2 antag,FLuc inh counter,GloSensor ctrl
Cc1nn2c(c1-c1ccccc1Oc1ccccc1)N(Cc1ccc(C(=O)O)s1)CCC2,31.6µM*,?,31.6µM*,i,i,?,?,1.0%,?
Cc1nc(CN2C[C@H](C(=O)NCc3cccc(Cl)c3)C[C@@H]2c2ccc(F)cc2)cs1,?,2.6%,?,i,2.3%,.,.,.,.
COc1ccccc1Cn1c(=O)c(C(=O)NCCSC)nc2cccnc21,0.8%,.,?,.,-6.3%,.,.,.,.
Cc1cccc2c1nc1n2[C@@H](CNCc2ccccc2)COC1,?,20µM*,?,i,-2.3%[88.5 µM],31.4µM*,31.4µM*,3.0%[86.2 µM],22.2µM*
CN(Cc1ccnc2ccccc12)C(=O)c1cn(Cc2ccc(Cl)cc2)nn1,35.5µM*,10µM*,?,i,-13.8%,13.7µM*,17.2µM*,2.8%,12.2µM*
CSc1ccc(-c2cccc(C(=O)NCCNC(=O)c3ccccc3F)c2)cc1,?,.,-39.0%,.,-1.7%,.,.,.,.
COc1ccc(-c2nnc(C[C@@H]3C[C@@H](C(C)C)[C@H](CNCc4cccnc4)C=C3C)o2)cc1,?,-29.8%,?,i,4.9%,.,.,.,.
O=C(c1ccccc1)N1CCNc2cnc(Nc3cccc(F)c3)nc2C1,?,12.6µM*,?,i,-7.3%[88.5 µM],12.5µM*,17.7µM*,-14.7%[86.2 µM],15.7µM*
CN1CCCCCCN(Cc2cn(C)c3ccccc23)[C@H]2CCC[C@H]2C1=O,?,-10.6%,?,i,i,.,.,.,.
Fc1cccc(CN2CCC(Oc3ccc(-c4noc(C5CC5)n4)cc3)C2)c1 (stereo not drawn),?,20µM*,?,i,i,27.3µM*,?,0.0%,?
O=C(Nc1nccs1)[C@@H]1C[C@@H](c2ccc(F)cc2)N(CCOc2ccccc2)C1,?,?,?,i,?,35.3µM*,?,3.6%[86.2 µM],?
Cc1cccc(C(=O)N2CC(Oc3ccc(-c4nc(-c5ccccc5)no4)cc3)C2)c1,?,-5.5%,-27.8%,i,i,.,.,.,.
O=Cc1ccccc1-c1cccc(O)c1,?,.,?,.,-5.4%[88.5 µM],?,49.9µM*,?,?
COc1cccc(CNC(=O)c2nnn3cc(C)[nH]c(=O)c23)c1,11.9%,2.4%,-14.8%,i,-30.0%,.,.,.,.

# Screening data: PubChem, National Center for Advancing Translational Sciences (NCATS)
